Compounds with a hit are over-represented: about 3.4% of the library has one in this group of screens.
MITF primary: human MITF inhibition, primary screen. O75030. AlphaScreen MITF homodimerization, bead proximity signal. inhibition, % at 2.6 µM. actives 0.91% (n = 650,000); in the data active = inhibition above about 50%
Target sequence (O75030 whole entry, looked up): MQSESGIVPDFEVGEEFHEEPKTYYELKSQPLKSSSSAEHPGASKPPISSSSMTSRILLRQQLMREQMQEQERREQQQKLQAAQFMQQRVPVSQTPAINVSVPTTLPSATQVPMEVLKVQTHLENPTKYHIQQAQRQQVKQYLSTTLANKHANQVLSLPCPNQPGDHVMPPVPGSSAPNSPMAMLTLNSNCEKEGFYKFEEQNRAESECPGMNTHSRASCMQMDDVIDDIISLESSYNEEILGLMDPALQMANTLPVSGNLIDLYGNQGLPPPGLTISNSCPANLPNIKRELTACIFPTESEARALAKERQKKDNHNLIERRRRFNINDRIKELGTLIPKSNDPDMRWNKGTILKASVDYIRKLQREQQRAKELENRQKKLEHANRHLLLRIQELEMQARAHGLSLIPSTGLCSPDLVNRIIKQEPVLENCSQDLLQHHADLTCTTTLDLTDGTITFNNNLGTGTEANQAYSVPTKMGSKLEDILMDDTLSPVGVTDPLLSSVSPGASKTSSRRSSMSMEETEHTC
FBW7 act: activators of human E3 ligase FBW7; Q969H0; AlphaScreen FBW7–phospho-cyclin E peptide binding, activator screen; normalized activity (activation), % at 26.1 µM; actives 0.13% (n = 650,000); AID 1259310; in the data active = normalized activity above about 1.9%;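 also: purified mutant Fbw7 with reduced substrate affinity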
GPR151 ag: activates the human receptor GPR151; PathHunter beta-arrestin GPR151 cells, luminescence; activation, % at 11.2 µM; actives 1% (n = 650,000); Q8TDV0; in the data active = activation above about 4.9%
TEAD-YAP inh: TEAD-YAP interaction inhibition. actives 1.4% (n = 640,000). inhibition, % at 9.12 µM. HEK-TIYL cells, TEAD-Gal4/YAP UAS-luciferase luminescence; in the data active = inhibition above about 32%
MITF inh conf: confirmation of human MITF inhibitors; shares compounds with MITF primary; AlphaScreen MITF homodimerization, biotin/His-MITF beads; inhibition, % at 2.6 µM; actives 16% (n = 4,700); AID 1259372;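 active = inhibition above a cutoff derived from the DMSO control wells, cut at about 28% in these data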;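 also: inhibitors lower the bead chemiluminescence by keeping MITF from dimerizing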
AlphaScreen DR: optically interferes with AlphaScreen signal in dose response. AID 1259373. AlphaScreen optical interference counterscreen, cell-free. actives 6% (n = 480). shares compounds with MITF primary. IC50, µM; call rule not given here
AS interf ctr: counter-screen: compounds optically interfering with AlphaScreen; shares compounds with MITF primary; LysRS AlphaScreen counterscreen, signal interference, triplicate; inhibition, % at 2.6 µM; actives 7.6% (n = 4,700); AID 1259376;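 active = inhibition above a cutoff derived from the DMSO control wells, cut at about 30% in these data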
Each line names hits and unclear results; the compound was inactive in the other large screens (follow-up assays come after a bar, where shown).

COCCCNCCOCCOc1c(C)cc(C)cc1C	none
Fc1cc(-c2nc(Nc3cccc(Cn4ccnc4)c3)ncc2F)cc(N2CCOCC2)c1	TEAD-YAP inh 94
O=C(CN1CCN(C(=O)CSCc2ccccc2)CC1)c1cccs1	none
Cc1c(Cl)ccc(S(=O)(=O)n2cnc3ccccc32)c1Cl	none
CCOC(=O)c1ccc(CN(Cc2ccccc2)S(=O)(=O)c2ccc(F)c(C)c2)cc1	none
Cc1ccc(NC(=O)/C(C#N)=C\c2ccccc2O)cc1	none
COC(=O)C(=Cc1ccc(OC)c(C(=O)O)c1)C(=O)OC	MITF primary 63 | MITF inh conf inactive | AS interf ctr inactive
Cc1ccccc1OCC(O)CN1CCN(CC(O)COc2ccccc2C)C(C)C1 (stereo unspecified)	MITF primary 55 | MITF inh conf inactive | AS interf ctr inactive
Cc1n[nH]c(=S)n1/N=C/c1ccccc1F	MITF primary 70.0 | MITF inh conf inactive | AS interf ctr inactive
CC(=O)Nc1cc(C(F)(F)F)ccc1NC(=O)C(F)(F)F	none
CCCc1nnc(SCC(=O)Nc2ccc(Cl)cc2)n1CCOC	none
COc1ccc(CCNC(=O)C(=O)NCCCN2CCOCC2)cc1	none
COc1ccc(C(=O)Nc2sc(C)c(C)c2C#N)cc1[N+](=O)[O-]	MITF primary 74 | MITF inh conf inactive | AS interf ctr inactive
CCC/C=N/NC(=O)c1ccc(O)cc1	none
Cc1ccc(/C=C/C(=O)NCc2ccccn2)o1	MITF primary 61 | MITF inh conf 39 | AlphaScreen DR inactive | AS interf ctr inactive
CC(=O)Nc1ccc(/C=C(\C#N)c2nc3ccccc3[nH]2)cc1	none
COc1cc(/C=C2\C(C)=C([N+](=O)[O-])CS2(=O)=O)ccc1O	MITF primary 87 | MITF inh conf 76 | AlphaScreen DR inactive | AS interf ctr inactive
Cn1cccc1CC(=O)N/N=C\c1c(O)ccc2ccccc12	none
O=C(CNCCc1ccccc1)NCc1ccc2c(c1)OCO2	MITF primary 73.3 | MITF inh conf inactive | AS interf ctr inactive
O=C(/C=C/c1cccs1)N1CCN(c2ccc(-c3ccccn3)nn2)CC1	MITF primary 55.9 | MITF inh conf 103.5 | AS interf ctr 100.6
O=C(CCCCC(=O)N1CCc2ccccc21)N1CCc2ccccc21	none
CCOC(=O)N1CCN(C(=O)c2cc3c(=O)[nH]c4ccccc4c3n2C)CC1	none
COc1ccccc1OCC(=O)Nc1ccccc1C(=O)NC(C)(C)C	none
Cc1cccc(CN(C)CCc2ccccn2)c1	MITF primary 69 | MITF inh conf inactive | AS interf ctr inactive
N#CC(C#N)=Cc1c(-c2ccccc2)nc2ccccn12	none
Fc1ccccc1CN1CCN(CCCc2ccccc2)CC1	MITF primary 73 | MITF inh conf inactive | AS interf ctr inactive
CCOC(=O)c1ccccc1NC(=O)c1c[nH]c(=O)n(-c2ccc(C)c(C)c2)c1=O	none
CN1CCc2c1nc1ccccc1c2NC(=O)CNC1CC1	MITF primary 52.9 | MITF inh conf inactive | AS interf ctr inactive
CCn1c2ccccc2c2cc(CN(C)CCc3ccccn3)ccc21	MITF primary 74 | MITF inh conf inactive | AS interf ctr inactive
O=C(CNCCN1CCOCC1)Nc1ccc(OC(F)(F)F)cc1	MITF primary 60.0 | MITF inh conf inactive | AS interf ctr inactive
O=C(NCCOc1ccccc1)c1ccc(-c2ccc(N3CCOCC3)nc2)s1	MITF primary 80 | MITF inh conf inactive | AS interf ctr inactive
COc1ccc(OC)c(/C=N/NC(=O)CCC(=O)Nc2ccc(F)cc2)c1	none
COCCn1nnnc1C(CC(C)C)N1CCN(c2cccc(Cl)c2)CC1 (stereo unspecified)	none
O=C(Cc1ccccc1)NC(c1ccco1)c1ccc2cccnc2c1O (stereo unspecified)	none
CSc1ccc(CC(=O)NCC2CCC3(CCN(Cc4ccccn4)CC3)O2)cc1 (stereo unspecified)	MITF primary 69 | MITF inh conf inactive | AS interf ctr inactive

Compound activity (PubChem BioAssay)
